KB-V1 cytotox: qHTS assay for MDR1-selective chemotherapeutics: Primary screen using the drug-selected MDR subline cells KB-V1; KB-V1 MDR cells viability, CellTiter-Glo, 72 h; Potency, µM (doses to about 46.1 µM), hits mostly cytotoxic; 3.4% of 400,000 active; AID 1347076, 2019; note: % is set by controls: 0 for no effect and ±100 for the full control effect; nearly all actives have a fitted effect of over 60% in size
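qHTS viability screen in drug-selected KB-V1 MDR cells: 72 h compound treatment at 37 degrees C, ATP luminescence end point.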
MCF10A rerep: A quantitative high throughput screen for small molecules that induce DNA re-replication in MCF 10a normal breast cells; 2.9% of 350,000 active; AID 624296, 2012; MCF 10A DNA re-replication, Hoechst nuclear intensity, 48 h; Potency, µM (top dose mostly 46.1 µM), inactives show at the highest dose activity, positive = re-replication, most hits filed as activators; note: % of control where 0% means no effect; nearly all actives have a fitted effect of over 50% in size
PINK1 expr mod: A Quantitative High throughput Screen to Identify Chemical Modulators of PINK1 Expression; PINK1 immunofluorescence, high-content cytometry, 24 h; Potency, µM (titrated, usually from 76.6 µM), for the others: at the highest dose activation (PINK1 increase), hits mostly activators; 0.2% of 410,000 active; active = well fitted activation curve with a large enough effect; inconclusive = small, poorly fitted or top-dose-only effect; cell line not stated here; note: % of control where 0% means no effect; nearly all actives have a fitted effect of over 65% in size
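Readout is PINK1 immunofluorescence, quantified alongside mitochondrial, cell and nuclear markers by laser-scanning microplate cytometry. Cells from a stable line were exposed to compound titrations (5 concentrations) for 24 hours, with CCCP controls.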
KB-3-1 tox: qHTS assay for MDR1-selective chemotherapeutics: Primary screen using the parental adenocarcinoma cell KB-3-1; 1.4% of 400,000 active; Potency, µM (highest dose often 46.1 µM), actives largely listed as cytotoxic; AID 1347075, 2019; KB-3-1 viability, CellTiter-Glo ATP luminescence, 72 h; note: % is set by controls: 0 for no effect and ±100 for the full control effect; nearly all actives have a fitted effect of over 60% in size
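Screening of KB-3-1 cells (DMEM, 10% FBS, phenol-red free) ran from lowest to highest compound concentration; after 72 h at 37 °C viability was read luminescently and curves fitted.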
SW480 rerep: A quantitative high throughput screen for small molecules that induce DNA re-replication in SW480 colon adenocarcinoma cells; SW480 DNA re-replication, Hoechst DNA content imaging, 48 h; 1.8% of 340,000 active; Potency, µM (highest dose often 46.1 µM), without a hit: at the highest dose re-replication activation, hits mostly activators; note: % of control where 0% means no effect; nearly all actives have a fitted effect of over 55% in size
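Treated cells incubate 48 hr (37 C, 5% CO2), are stained 40 min with Hoechst, and nuclear fluorescence is enumerated; a rise in nuclei with high DNA signal marks re-replication.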
* marks the source's active call; other numbers are inactive results; i = inactive; ? = inconclusive; . = no result shown; ! = not active in a repeat; [ ] = dose if it differs, or a comment. Shown are actives, neighbours in structure and some others; about 6.7% of the full set was active somewhere. Unless noted, calls come from the whole dose curve; as a rule, active = well fitted curve in the direction sought with a large enough effect; inconclusive = small, poorly fitted or top-dose-only effect, or another doubt; inactive = no such curve, though single readings can be large; an effect the other way counts as inactive or inconclusive. Potency is the fitted concentration of half-maximal effect.

SMILES	KB-V1 cytotox	MCF10A rerep	PINK1 expr mod	KB-3-1 tox	SW480 rerep
O=C(Nc1ccc(Cl)cc1)c1nc[nH]c1C(=O)NCCCCNC(=O)c1[nH]cnc1C(=O)Nc1ccc(Cl)cc1	20.6µM*	-11.8%	-1.0%	?	4.5%
Cc1ccc(Cn2c(SCc3ccc(C(=O)NC4CCCC4)cc3)nc3ccncc32)cc1	i	.	2.5%	23.1µM*	.
Oc1ccc2[nH]ccc2c1	i	17.0%	3.1%	i	8.2µM*
CCOC(=O)c1c(NC(=O)COc2ccc(Cl)cc2C)sc(C(C)=O)c1C	i	.	1.1%	i	.
CC(=O)Oc1cc(C(F)(F)F)ccc1C(=O)O	.	-0.6%[20.6 µM]	.	.	-0.7%[20.6 µM]
COc1ccccc1NS(=O)(=O)c1ccc(-c2cnc(C3CC3)o2)cc1	?	?	1.6%	1.03µM*	0.0%
CCOC(=O)C1CCN(C(=O)C2CCN(C3=NS(=O)(=O)C(c4ccc(C)cc4)=C3CC)CC2)CC1	i	.	3.1%	i	.
COCCn1c(=O)cnc2cnc(Nc3cccc(OC)c3)nc21	.	.	-1.5%	.	.
CC(C)c1ccccc1NC(=S)NCCCn1ccnc1	i	0.731µM*	-0.5%	i	-51.8%
COc1ccc(NC(=O)CSc2oc(-c3cccs3)nc2S(=O)(=O)c2ccc(Br)cc2)c(OC)c1	i	.	-0.9%	i	.
Cn1cnc([N+](=O)[O-])c1Oc1cccc2ccccc12	?	20.6µM*	1.7%	20.6µM*	?
COc1cc2c(cc1OC)C(c1oc(-c3ccc(-c4cc(Cl)ccc4Cl)o3)cc1C)=NCC2	i	.	2.3%	?	.
O=C(CCC(=O)N1CCN(c2ccc(C(F)(F)F)cn2)CC1)c1cccs1	i	0.2%	-0.3%	i	-13.3%
CCCN1Cc2cccc(C(=O)Nc3ccccc3F)c2C1=O	i	.	4.3%	i	.
COc1ccccc1-c1ccc([C@@H]2C[C@H]3[C@H](CON3C)CN2C(=O)c2ccc(-c3ccccc3)cc2)cc1	i	.	1.4%	i	.
COc1ccc(Cn2c(=O)oc3ccccc32)cc1OC	20.6µM*	.	-0.5%	?	.
O=C(O)CNc1nc(NCc2ccc(Cl)cc2)ccc1[N+](=O)[O-]	i	.	0.9%	i	.
Cc1ccc(-c2nnc3ccc(SCC(=O)c4ccccc4)nn23)cc1	i	.	1.4%	i	.
C#C[C@]1(OC(C)=O)CC[C@H]2[C@@H]3CCC4=C/C(=N/O)CC[C@@H]4[C@H]3CC[C@@]21CC	.	?	.	.	18.2%
Cc1ccc(NS(=O)(=O)c2ccc(C(=O)N3CCN(S(=O)(=O)c4ccccc4)CC3)cc2)cc1	?	7.4%	-0.4%	?	25.9µM*
COc1ccc(C2CC(c3cccs3)=NN2C(=O)CSc2nnnn2C)cc1OC (stereo not drawn)	i	-1.5%	1.5%	i	0.0%
Cc1cc(C(=O)NCc2nc(-c3cccc(NC(=O)c4cc(C)oc4C)c3)oc2C)nc(C)n1	.	.	1.1%	.	.
COc1ccc(-c2noc3c2-c2nc(-c4ccccc4C)sc2CC3)cc1	?	?	9.5%	18.4µM*	20.6µM*
O=C(N/C(=C/c1ccc([N+](=O)[O-])cc1)C(=O)N1CCCC1)c1ccccc1	i	2.5%	-1.4%	i	0.1%
O=C(NCCc1ccccn1)c1cnn(-c2ncc3c(n2)-c2ccccc2CC3)c1C1CC1	.	.	-0.6%	.	.
SMILES	KB-V1 cytotox	MCF10A rerep	PINK1 expr mod	KB-3-1 tox	SW480 rerep
CCN1C=C(Cc2ccc(F)cc2)C2=C(C1)C(c1ccc(F)cc1)C(C#N)=C(N)O2 (stereo not drawn)	16.4µM*	?	10.1%	?	?
COc1ccccc1NC(=O)C(=O)NCC1CCCN1S(=O)(=O)c1cccs1 (stereo not drawn)	4.61µM*	12.5%	-2.4%	i	-1.9%
Cc1ccc(-c2noc(CSc3nnc(Cc4ccccc4)n3-c3cccc(C)c3)n2)cc1	i	18.4µM*	?	?	18.3%
O=C(Nc1ccccc1)N1CC[C@@]2(CCCN(C(=O)c3cnccn3)C2)C1	.	.	-1.0%	.	.
CSc1cccc(CN2CCCC(C(=O)Nc3cccc(-n4cccn4)c3)C2)c1 (stereo not drawn)	.	?	2.2%	.	16.4µM*
COc1cc2c(cc1NC(=O)CCCCCN1C(=O)CCC1=O)oc1ccccc12	7.31µM*	0.8%	0.3%[38.3 µM]	i	5.7%
Cc1cc(C)cc(NC(=S)N2CCN(c3ccccn3)CC2)c1	i	-2.5%	1.4%	i	-1.8%
COc1ccc(C2c3ccc4ccccc4c3Oc3ncn(CCN4CCOCC4)c(=N)c32)cc1 (stereo not drawn)	?	1.6%	-4.5%	?	23.1µM*
FC(F)(F)c1cc(-c2ccc(Cl)cc2)nc(NCc2cccnc2)n1	?	16.4µM*	27.5%[38.3 µM]	i	?
CCCN1CCCc2cc(CN)ccc21	i	13µM*	?	i	?
Cc1ccc(-c2nn(-c3ccccc3)cc2NC(=O)CCl)cc1	?	?	1.5%	8.2µM*	18.4µM*
C1NNCC12CNNC2	.	.	1.6%	.	.
CCc1ccc(CN(C)C(=O)CCc2nc3ccccc3n(-c3ccc(OC)cc3)c2=O)cc1	11.6µM*	?	-2.3%	i	?
O=C(Nc1ccc(CN2CCOCC2)cc1)c1ccc(-c2ccc(Br)cc2)o1	20.6µM*	?	0.0%[38.3 µM]	i	?
CCNC(=O)CSc1nc2ccccc2c(=O)n1-c1cc(OC)ccc1OC	18.4µM*	12.0%	1.1%[38.3 µM]	i	-2.8%
CCOC(=O)CN1CC(C)(C)N(CC(=O)OCC)CC1(C)C	?	-2.7%	3.9%	i	-2.0%
O=C(Cn1cnc2ccccc2c1=O)N1CCN(Cc2ccc3c(c2)OCO3)CC1	?	-0.3%	0.4%	i	-6.5%
CCc1cccc(NC(=O)C(Cc2ccccc2)n2cccc2)c1 (stereo not drawn)	.	.	0.7%	.	.
COc1cc(CN(C(=O)c2ccccc2[N+](=O)[O-])c2ccccn2)cc(OC)c1OC	i	.	0.6%	i	.
Cc1ccc(C(=O)CSC2=C(C#N)C(c3ccco3)C3=C(CC(C)(C)CC3=O)N2)cc1 (stereo not drawn)	i	?	-2.7%	?	?
CCCCCC(=O)NNC(=O)c1c(O)c2ccccc2n(CC)c1=O	23.1µM*	?	1.1%	?	?
CC1C(=O)N(Cc2cn(CC3CCCCC3)nn2)CCS(=O)(=O)N1Cc1ccc(-c2cccc(CO)c2)cc1 (stereo not drawn)	i	.	0.4%	?	.
COc1cc2c(cc1NC(=O)CN(C)Cc1ccc(OC)c(OC)c1)oc1ccccc12	?	9.2µM*	5.1%	?	18.4µM*
